MITF primary = blocks human microphthalmia-associated transcription factor; O75030; AlphaScreen MITF homodimerization, bead proximity signal; inhibition, % at 2.6 µM; 650,000 compounds, 0.91% hits; in the data active means inhibition above about 50%;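 further: 0% = vehicle wells with protein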
GPR151 activ = human GPR151 activation. activation, % at 11.2 µM. AID 1508602. 650,000 compounds, 1% hits. PathHunter beta-arrestin GPR151 cells, luminescence. Q8TDV0; in the data active means activation above about 4.9%;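 further: 0% = median of compound wells and 100% = cells with positive control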
FBW7 act = human FBW7 E3 ligase activation, primary screen | AlphaScreen FBW7–phospho-cyclin E peptide binding, activator screen | normalized activity (activation), % at 26.1 µM | 650,000 compounds, 0.13% hits; in the data active means normalized activity above about 1.9%;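 further: purified mutant Fbw7 with reduced substrate affinity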
TEAD-YAP block = TEAD-YAP interaction inhibition; HEK-TIYL cells, TEAD-Gal4/YAP UAS-luciferase luminescence; inhibition, % at 9.12 µM; 640,000 compounds, 1.4% hits; AID 1259422; in the data active means inhibition above about 32%;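 further: 0% = median of test compound wells and 100% = reference inhibitor wells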
GPR151 confirm = human GPR151 activation, confirmation screen; shares compounds with GPR151 activ; GPR151 PathHunter beta-arrestin cells, luminescence, 90 min; % of EA-reagent control over plate median; activation, % at 11.2 µM; 6,700 tested, under 10 active;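 active means mean percent activation across replicates above the confirmation screen cutoff of 4.91%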
GPR119 counter = activates human GPR119 in a GPR151 counter-screen. shares compounds with GPR151 activ. GPR119 PathHunter beta-arrestin cells, luminescence, 90 min; 0 = compound-well median, 100 = enzyme-acceptor control. activation, % at 11.2 µM. 6,700 compounds, 0.3% hits. AID 1508611;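 active means mean percent activation in the counterscreen above 29.09%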;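 further: counterscreen on off-target GPR119 to flag nonselective hits from the GPR151 activator screen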
Target sequence (Q8TDV5 whole entry, looked up): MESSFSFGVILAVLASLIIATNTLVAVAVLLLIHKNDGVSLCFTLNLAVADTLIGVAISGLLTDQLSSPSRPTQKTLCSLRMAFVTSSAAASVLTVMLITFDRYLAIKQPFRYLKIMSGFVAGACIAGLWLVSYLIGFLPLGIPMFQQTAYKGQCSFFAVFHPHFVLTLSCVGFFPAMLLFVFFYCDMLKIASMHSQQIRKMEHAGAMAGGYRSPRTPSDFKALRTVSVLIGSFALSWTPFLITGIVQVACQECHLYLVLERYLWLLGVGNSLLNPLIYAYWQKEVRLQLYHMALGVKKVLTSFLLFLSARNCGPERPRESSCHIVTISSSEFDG
* = called active by the depositor. Only some compounds are listed: those with a hit (about 3.5% of all), similar ones and a draw of the others.

`O=C(CSc1nc2ccc(Nc3nc(N4CCOCC4)nc(N4CCOCC4)n3)cc2s1)NC1CC1` gave MITF primary -1.1, GPR151 activ 9.3*, FBW7 act -0.1, TEAD-YAP block -0.1, GPR151 confirm 0.8 and GPR119 counter 12.1.
`COC(CN1C(=O)C(=O)/C(=C(\O)c2ccccc2)C1c1ccccc1)OC` (centres undefined) gave MITF primary -1.4, GPR151 activ 0.8, FBW7 act -0.1 and TEAD-YAP block 7.1.
Screening CSc1ccc(S(=O)(=O)N(CC(=O)O)c2ccc(C)cc2)cc1 returned MITF primary 18.7, GPR151 activ 5.8*, FBW7 act 0.8, TEAD-YAP block 5.5, GPR151 confirm -1.0 and GPR119 counter -11.3.
CCO/C=C1/SC(=S)N(c2cccc([N+](=O)[O-])c2)C1=O was read as MITF primary 10.7, GPR151 activ -1.3, FBW7 act 0.7 and TEAD-YAP block 6.8.
For CCc1c(C)nc2cc(-c3ccc(OC)c(OC)c3)nn2c1NCCCn1ccnc1 the results were MITF primary 12.8, GPR151 activ 6.3*, FBW7 act 0.1, TEAD-YAP block -51.1, GPR151 confirm 1.1 and GPR119 counter 9.0.
`Cc1c(C(=O)c2ccc(Br)cc2)c(=O)n(C)c(=O)n1C` gave MITF primary 22.3, GPR151 activ 5.8*, FBW7 act 0.4, TEAD-YAP block -1.7, GPR151 confirm -0.5 and GPR119 counter -2.4.
`CCN(CC)c1ccc(/C=N/NC(=O)COc2ccccc2)c(O)c1` gave MITF primary 5.9, GPR151 activ 8.1*, FBW7 act 0.0, TEAD-YAP block 3.1, GPR151 confirm 1.4 and GPR119 counter 11.7.
CCc1ccc(C(=O)NC(CC(C)C)C(=O)Nc2cc(C)on2)cc1 (centres undefined) was read as MITF primary 3.5, GPR151 activ 5.3*, FBW7 act -0.4, TEAD-YAP block 0.1, GPR151 confirm 0.3 and GPR119 counter -0.7.
O=C1CCCN1CCn1cnc2c(Nc3ccc(N4CCOCC4)cc3)nc(Nc3ccc(-n4ccnc4)cc3)nc21 was read as MITF primary -1.8, GPR151 activ 5.9*, FBW7 act -0.3, TEAD-YAP block -3.5, GPR151 confirm 0.0 and GPR119 counter -8.1.
COC(=O)C1=C(C)NC2=C(C(=O)CC(c3ccc4c(c3)OCO4)C2)C1c1ccc(Br)cc1 (centres undefined) was read as MITF primary 0.2, GPR151 activ 0.6, FBW7 act 0.1 and TEAD-YAP block 10.9.
Screening COc1ccc(-c2cnc(Oc3cccnc3)nc2)cc1 returned MITF primary -56.5, GPR151 activ -0.7, FBW7 act 0.6 and TEAD-YAP block -14.3.
`CN(Cc1ccccc1)S(=O)(=O)c1ccc(F)c(C(=O)Nc2ccccc2Br)c1` gave MITF primary 10.5, GPR151 activ -2.5, FBW7 act 0.2 and TEAD-YAP block -15.2.
Cc1ccc(NC(=O)CCNc2c(N3CCCC3)c(=O)c2=O)cc1Cl was read as MITF primary -5.5, GPR151 activ 12.5*, FBW7 act -0.1, TEAD-YAP block 1.6, GPR151 confirm 1.4 and GPR119 counter -4.4.
Screening COc1cc(/C=C/C(=O)C(C)(C)O)cc(OC)c1OC returned MITF primary -1.1, GPR151 activ 0.7, FBW7 act 0.1 and TEAD-YAP block 15.7.
`CCOc1ccc(-c2nc(-c3ccncc3)no2)cc1OCC` gave MITF primary 9.2, GPR151 activ 4.9*, FBW7 act -0.1, TEAD-YAP block -3.4, GPR151 confirm -0.4 and GPR119 counter -0.2.
Cc1cc(OCCN2CC(C)CC(C)C2)ccc1[N+](=O)[O-] (centres undefined) was read as MITF primary 15.5, GPR151 activ -0.7, FBW7 act -0.2 and TEAD-YAP block 1.0.
Screening O=C(CCC(=O)c1ccccc1)Nc1ccc2c(c1)CCC2 returned MITF primary 7.9, GPR151 activ 0.4, FBW7 act 0.0 and TEAD-YAP block -9.7.
Screening Cc1cc(F)ccc1S(=O)(=O)NCC(c1ccsc1)N1CCOCC1 (centres undefined) returned MITF primary 8.6, GPR151 activ -1.5, FBW7 act 0.4 and TEAD-YAP block 10.7.
Nc1cc(=O)[nH]c(SCc2ccccc2CSc2nc(N)cc(=O)[nH]2)n1 was read as MITF primary 3.8, GPR151 activ 0.7, FBW7 act 0.2 and TEAD-YAP block -1.5.

Compound activity: PubChem BioAssay, The Scripps Research Institute Molecular Screening Center
